# According to ChEMBL document CHEMBL3988442, “University of Dundee, Small-Polar-MMV Screening Library” (2021):
# Among all 48,000 compounds or so, about 13,000 (27%) showed an effect of 50% or more. The list shows a part of the results.
# Tested on: Wolbachia pipientis
# Assay: Anti-Wolbachia Cell-Based Screen
# Type: functional
# Set-up: scale not given: in the data most compounds retested in dose-response had high values
# Conditions: 5 µM
row,Compound,Percent Effect [%]
1,O=C(NC1CCN(c2ccccc2OC(F)F)C1)c1cccnc1 (centres undefined),-18.54
2,COCCCN1CCCN(C(C)c2nc(C3CC3)no2)CC1 (centres undefined),-0.2305
3,CC1CCN(CCCNC(=O)C2CCCCC2)CC1,13.42
4,CNC(=O)c1cc2c(nc1NCC(C)C)CCN(C)CC2.O=C(O)C(F)(F)F.O=C(O)C(F)(F)F,-3.691
5,Cc1cnn(CCNCC(=O)NC2(C#N)CCCC2)c1,1.433
6,O=C(O)c1coc(COc2cccc3cnccc23)n1,-2.104
7,CN1CC[C@@H]2[C@@H]1CCN2Cc1ccc2c(c1)OCO2,-14.63
8,CN(C)C[C@H]1O[C@H](Cc2cc(-c3ccccn3)on2)CC[C@@H]1O,-5.695
9,CCc1nc(C2CCCN2CCc2cccs2)no1 (centres undefined),-1.558
10,CC(C)n1cc(CN2CCCN(C(=O)c3nccnc3N)CC2)cn1,-14.33
11,CCC(=O)NCc1cc(C2CC2)n(C2CCCC2)n1,-1.631
12,Cc1ccc(CNC(C)(C)c2noc(C(C)(C)C)n2)o1,107.5
13,COc1ccc(S(=O)(=O)N2CCCC3(CCCN3S(C)(=O)=O)C2)cc1 (centres undefined),-14.23
14,O=C(CCn1ccccc1=O)N1CCN(Cc2cccc(Cl)c2)CC1,-6.995
15,O=C(NCC1CC1)C1CCC2(CCN(C(=O)c3cccs3)CC2)O1 (centres undefined),94.19
16,Cc1nn2cccnc2c1C(=O)N1CCCC(Nc2ccccc2)C1 (centres undefined),-8.048
17,Cn1c(=O)n(C)c2cc(NS(=O)(=O)Cc3ccccc3)ccc21,78.16
18,Cc1nn(C)c2ncc(NC(=O)N(C)Cc3cc(Cl)cn3C)cc12,-3.854
19,CNC(=O)c1ccc(C(=O)N2CCC(Nc3cccnn3)CC2)cn1,119
20,Cc1cnc(N2C[C@H]3C[C@H](C(=O)N4CCN(C)CC4)N(C)[C@H]3C2)nc1.O=C(O)C(F)(F)F.O=C(O)C(F)(F)F.O=C(O)C(F)(F)F,1.417
21,COc1cc(CO)ccc1OCc1nc(C2CC2)no1,5.46
22,CN(Cc1ccc(F)cc1)CC1(O)CCN(C(=O)c2ccn(C)n2)C1 (centres undefined),136.3

row,Compound,Percent Effect [%]
1,O=C(c1cscn1)N1CCCC(n2cncn2)C1 (centres undefined),88.79
2,O=C(NCc1cnn2ccccc12)NC1CCCC1,-4.156
3,CN1CCCC(N(C)C(=O)c2ccc(NC(=O)c3ccc[nH]3)cc2)C1 (centres undefined),-8.212
4,CC(Cc1ccco1)NC(=O)Nc1ccc(N2CCOCC2)nc1 (centres undefined),-10
5,CCCC(=O)NC(C)(C)Cc1ccccc1OC,8.655
6,Cc1ccc(C(=O)N2CCc3c(COCC4CC4)cncc3C2)o1,-16.58
7,CCOc1ccc(S(=O)(=O)NCCCc2ccc(N(C)C)cc2)cc1C,28.94
8,Cc1cc(C(=O)NC(CC(C)C)C(=O)Nc2cc[nH]n2)c(C)o1 (centres undefined),2.286
9,COc1ccccc1NCC(=O)NCc1scnc1C,-10.76
10,O=C(O)C(F)(F)F.O=C(O)C(F)(F)F.O=C(O)C(F)(F)F.c1ccc(CN2Cc3[nH]nc(COc4cccnc4)c3C2)nc1,6.723
11,COc1ccc2c(c1)C1(CCN(Cc3ccccn3)CC1)N(C)CC2.O=C(O)C(F)(F)F.O=C(O)C(F)(F)F,-3.791
12,OC[C@@H]1CCCN1c1ccc(-c2nc(CCc3ccccc3)no2)cn1,1.286
13,CN1C[C@@H](O)[C@]2(CCN(C(=O)c3ccccc3)C2)S1(=O)=O,126.2
14,CCN1C(=O)CCC12CCCN(S(=O)(=O)c1cccc(C)c1)CC2 (centres undefined),-13.05
15,CN1CCC2(CCN(c3ncc(F)cn3)CC2)C1=O.O=C(O)C(F)(F)F,5.555
16,Cn1cccc(NC(=O)N2CCC(CSc3ccccc3)C2)c1=O (centres undefined),-5.186
17,COc1ccccc1-c1nnc([C@H]2CCN(C(C)=O)C2)o1,4.286
18,COc1ccc(S(=O)(=O)N2CCC[C@@H]3CN(C(=O)C4CC4)C[C@@H]32)cc1F,83.03
19,CC(C)c1cc(CN2CCC(N)CC2)on1,102.3
20,CCN(CCOc1ccc(F)cc1)C(=O)c1ccncc1Cl,2.739
21,CC1(C)COCCN1C(=O)CCc1nc(-c2ccncc2)no1,14.72
22,c1ccc(-c2cnc(CNC3CCc4ncnn4C3)o2)cc1 (centres undefined),7.622

row,Compound,Percent Effect [%]
1,CC1CCCCN1CCN(C)C(=O)c1cc(CN2CCC(O)CC2)on1 (centres undefined),0.4872
2,CN1CCC(N(C)CCC(=O)N2CCC(OCc3ccccc3)CC2)C1 (centres undefined),-15.08
3,CCn1c(CN(C)C)nnc1C1CCN(Cc2ccc(C)s2)CC1,-25.38
4,COCCNC(=O)CN(C)CCn1nc2ccccn2c1=O,81.18
5,COc1ccc2c(c1)C(C(=O)N(C)CCc1cnn(C)c1)CC(=O)N2 (centres undefined),2.797
6,O=C(CCn1cccn1)NCCOc1cccc(Cl)c1,87.31
7,CC(=O)Nc1nc(C(=O)N2CCCCC2Cn2cccn2)cs1 (centres undefined),109.7
8,COc1cccc2c1OCC(CNC(=O)Cn1ccnc1C)C2 (centres undefined),-7.516
9,COCc1ccc(C(=O)N2CC[C@@](O)(COC)C(C)(C)C2)o1,3.183
10,OCc1ccc(CNc2ccccc2CN2CCC(O)CC2)o1,-5.459
11,CCC(=O)N1CCC(c2nc(N3CCCCC3)ncc2S(C)(=O)=O)CC1,129
12,CCCSc1ncccc1C(=O)NCc1ccc(N(C)C)cc1,112.3
13,O=C(NCCO)Nc1c(F)cc(F)cc1-c1ccccc1,122.6
14,CC(C)NC(=O)N1CCOC2(CCCN(c3ncccc3F)C2)C1.O=C(O)C(F)(F)F (centres undefined),108.5
15,CCn1ncc2c1C(COC)CN(S(=O)(=O)C1CC1)C2 (centres undefined),-7.886
16,CN1CCC2(CC1)CN(C(=O)c1onc3ccccc13)CCCN2C,72.92
17,CCn1cc(CN2CCCC2c2nc(C(C)C)no2)cc1C#N (centres undefined),-5.015
18,Cn1c(C(N)=O)ccc1-c1ccccc1,3.483
19,O=C(CCN1CCCO1)N1CC[C@@H](c2ccc3ccccc3c2)[C@H](O)C1,7.888
20,Cc1n[nH]c(C2CN(CCCOc3ccc(F)cc3)CCO2)n1 (centres undefined),-9.596
21,CC(C)c1ncc2c(n1)CN(c1ncnc3[nH]ccc13)CC2,96.63
22,Cc1cc(C2CCCN(CCCS(N)(=O)=O)C2)n[nH]1 (centres undefined),116

row,Compound,Percent Effect [%]
1,CCC(C(=O)NCc1ccncc1)N(c1ccccc1)S(C)(=O)=O (centres undefined),-24.56
2,N#Cc1cccnc1NCCNC(=O)N1CCCC(C(F)(F)F)C1 (centres undefined),-23.68
3,CCN(Cc1ccc2c(c1)OCO2)Cc1nc2c(cnn2C)c(=O)[nH]1,112.4
4,Cc1nc(SC2CCN(c3sccc3C#N)C2=O)oc1C (centres undefined),85.81
5,CCCN(CC)Cc1ccc(C(=O)NCC2COCCO2)c(=O)[nH]1 (centres undefined),-4.085
6,O=C(CSc1ccccc1Cl)NS(=O)(=O)c1ccc2c(c1)OCCO2,0.8211
7,Cc1ccc(NC(=O)c2ccc(=O)n(CC(=O)Nc3nccs3)n2)cc1,101.8
8,CN(C)CCN1C[C@@H]2CN(S(=O)(=O)c3cccs3)C[C@@H]2C1=O.O=C(O)C(F)(F)F,-17.1
9,COc1cc(N2CCCC(c3nccn3Cc3ccncc3)C2)ncn1 (centres undefined),26.87
10,O=C(N[C@@H]1CN(c2ncccn2)[C@@H]2CCCO[C@@H]21)c1cnccn1,-12.54
11,O=C(CCCN1CCCCC1)N1CCN(C(=O)c2ccc[nH]2)CC1,1.236
12,Cc1cnn(CC2CCCN2C(=O)c2cccc3c2OCO3)c1 (centres undefined),-6.859
13,COCCN1C[C@H]2CC[C@@H]1CN(C(=O)CCc1c(C)nn(C)c1C)C2,8.536
14,CC(CNS(N)(=O)=O)Oc1cccc(Cl)c1 (centres undefined),-1.116
15,CCN(C(=O)Cc1ccc(NCc2ncc[nH]2)cc1)c1ccccc1,-2.92
16,Cc1cccc(OCCNC(=O)Cn2ccc(C)cc2=O)c1,104.8
17,CC(=O)N1N=C(c2ccccc2)OC1C(=O)NCCc1ccc(Cl)cc1 (centres undefined),146.7
18,CC(C)CC(NCc1ccsc1)c1ccccn1 (centres undefined),110.4
19,CC(Oc1cc(Cl)cc(Cl)c1)C(=O)NCCOCC(N)=O (centres undefined),92.53
20,Cc1nn(C)c(C)c1C1CCCN1C(=O)CCCc1ccccn1 (centres undefined),91.34
21,CCN(C(=O)C1CCC1)C(c1cccnc1)c1ccc2c(c1)CCO2 (centres undefined),-9.854
22,Cc1cnn(CC2CCCN2CC(=O)NCc2ccccn2)c1 (centres undefined),118.9

row,Compound,Percent Effect [%]
1,COC(=O)CCC(=O)N1CCC2(CN(Cc3ccccc3F)C2)C1,106.8
2,COc1ccc(CNc2n[nH]c(C)n2)cc1,96.08
3,CCc1ncc(C(=O)N2CCOCC2CC(=O)c2ccccc2)s1 (centres undefined),-7.731
4,COc1ccc2c(=O)n(CC3CCCN(C)C3)ccc2c1OC (centres undefined),-1.973
5,CN(C)C(=O)N1CC[C@]2(O)CCN(C(=O)c3ccc(C#N)nc3)C[C@@H]2C1,0.1052
6,COc1ccc(CNCC2CCN(CC(C)O)CC2)c2ccccc12 (centres undefined),-9.036
7,Cc1ccc(F)c(OC2(C(=O)O)CCN(C(=O)C3CCCC3)CC2)c1,-29.08
8,O=C(CCc1nccs1)N1CCCC(n2cccn2)C1 (centres undefined),73.36
9,c1ccc(-c2cc(CN3C[C@@H]4CC[C@H](C3)N(CC3CC3)C4)on2)cc1,2.507
10,CC1c2ncc(Cn3cncn3)n2CCN1C(=O)N(C)C (centres undefined),113.2
11,COc1ccc(O[C@H]2COCCN(Cc3cccc4c3OCO4)C2)cc1,-9.045
12,CCc1nc(C)c(C(=O)NCCNc2cnccn2)s1,1.537
13,CN(CC1CC1)C(=O)CN(Cc1cccc(O)c1)C1CCC(O)CC1 (centres undefined),-10.37
14,O=C(Cc1c[nH]c2ccccc12)NCC1CCN(Cc2c[nH]cn2)C1 (centres undefined),-4.859
15,O=C(Nc1ccc2c(c1)OC1(CCCC1)O2)c1ccc(=O)[nH]n1,-12.04
16,Cc1ccc(-n2ccnc2)c(C(=O)NCCCN(C)C)c1,-3.641
17,COc1ccccc1C1(CNc2cn[nH]c(=O)c2Cl)CCOCC1,-1.761
18,CC(C)Cn1ncc2cc(C(=O)N(C)Cc3cccc(O)c3)cnc21,-1.61
19,Cc1cccc(C(C(=O)NCCCc2ccccn2)N(C)C)c1 (centres undefined),0.3434
20,Cc1noc2ncc(C(=O)N(CC3CCOC3)C3CC3)cc12 (centres undefined),-8.329
21,N#CCSCCCN1CCN(C(=O)c2ccc(Cl)cc2)CC1,23.02
